The source of these data is PubChem BioAssay (NCI).

Test systems include SK-MEL-2 melanoma; EKVX NSCLC; SN12C renal; TK-10 renal; ACHN renal; A498 renal; CCRF-CEM leukemia; MOLT-4 leukemia; SR leukemia; RPMI-8226 leukemia; OVCAR-8 ovarian; OVCAR-5 ovarian; OVCAR-4 ovarian; SK-OV-3 ovarian; IGROV1 ovarian; OVCAR-3 ovarian; HS 578T breast; NCI/ADR-RES ovarian.
Test in all cases: NCI-60 one-dose screen, 48 h (100 = growth as untreated, 0 = no growth, -100 = all killed)
Common to all, as to details: 10 µM unless noted

Compounds without any hit were thinned out: in the full panel of roughly 83,000, 20% have a hit.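 In brief: 96-well plates, 48 h treatment, single concentration, percent growth endpoint.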 Values without a mark were called inactive. Calls of active or inactive are those of the source. Rule for the calls: active = growth percent below 10; inactive = the rest.

Consider `COc1ccccc1S(=O)(=O)Nc1ccc2c3c(cc(-c4cnn(C)c4)nc13)C(=O)N2C`, for which the growth was 46.9% with SK-MEL-2 melanoma; 40.2% with EKVX NSCLC; 52.2% in the experiment on SN12C renal; 13% with TK-10 renal; 37.5% in the experiment on ACHN renal; 26.8% with A498 renal. The growth in the experiment on CCRF-CEM leukemia was 55.5%; in the experiment with MOLT-4 leukemia it was 44.7%; in the experiment on SR leukemia it was 46.1%; in the experiment with RPMI-8226 leukemia it was -4.77% (active); in the experiment on OVCAR-8 ovarian, 47.1%; in the experiment on OVCAR-5 ovarian, 54.1%. The growth in the experiment with OVCAR-4 ovarian was 51%; in the experiment on SK-OV-3 ovarian, 14.8%; in the experiment with IGROV1 ovarian it was 18.4%; in the experiment on OVCAR-3 ovarian it was 34.1%; with HS 578T breast it was 23.8%; in the experiment on NCI/ADR-RES ovarian, 35.9%.

On to `CS(=O)(=O)Nc1cccc(-c2ccc3ncnc(Nc4ccc(F)c(Cl)c4)c3c2)c1`, for which the growth is -4.95% (active) with SK-MEL-2 melanoma; 7.22% (active) in the experiment with EKVX NSCLC; 44.2% in the experiment on SN12C renal; 22.3% in the experiment with ACHN renal; -25.7% (active) in the experiment on A498 renal; 19.1% in the experiment with CCRF-CEM leukemia. Besides, the growth was 0.953% (active) in the experiment with MOLT-4 leukemia; -2.28% (active) in the experiment with SR leukemia; 18.4% in the experiment with RPMI-8226 leukemia; 29% with OVCAR-8 ovarian; 49.1% in the experiment on OVCAR-5 ovarian; 37% in the experiment with OVCAR-4 ovarian. Also, the growth was -10.8% (active) in the experiment with SK-OV-3 ovarian, -3.89% (active) in the experiment with IGROV1 ovarian, 11.5% in the experiment with HS 578T breast and 39.2% with NCI/ADR-RES ovarian.

`Clc1ccc(CN2COc3c(ccc4cccnc34)C2)cc1Cl`: the growth in the experiment with SK-MEL-2 melanoma is 11.8%; in the experiment on EKVX NSCLC it was 1.43% (active); with SN12C renal it was 19.4%; in the experiment on TK-10 renal, 25.9%; in the experiment with ACHN renal it was 4.57% (active); in the experiment with A498 renal, 52.8%. Further, the growth is -11.1% (active) with CCRF-CEM leukemia; -19.3% (active) in the experiment on RPMI-8226 leukemia; -24% (active) in the experiment with OVCAR-8 ovarian; 5.97% (active) with OVCAR-5 ovarian; 11.6% in the experiment with OVCAR-4 ovarian; 13.4% in the experiment with SK-OV-3 ovarian. The figures for the growth in the experiment with OVCAR-3 ovarian, in the experiment on HS 578T breast and with NCI/ADR-RES ovarian were -1.22% (active), 55.4% and -19% (active), respectively.

In the case of `Cc1ccc2oc(=O)cc(C3C(C#N)=C(N)Oc4c3ccc3ccccc43)c2c1` (configuration not stated), the growth in the experiment with SK-MEL-2 melanoma was 66.2%; in the experiment on EKVX NSCLC it was 77.6%; in the experiment on SN12C renal it was 92.6%; with TK-10 renal it was 91.9%; in the experiment with ACHN renal it was 99%; with A498 renal, 89.1%. The growth with CCRF-CEM leukemia is 81.9%; with MOLT-4 leukemia, 46.3%; with SR leukemia, 27.6%; with RPMI-8226 leukemia it was 70.2%; in the experiment with OVCAR-8 ovarian it was 85.8%; with OVCAR-5 ovarian it was 99.3%. In addition, the growth in the experiment with OVCAR-4 ovarian was 87.8%; in the experiment with SK-OV-3 ovarian it was 88.1%; in the experiment with IGROV1 ovarian, 75.6%; in the experiment on OVCAR-3 ovarian it was 75.6%; in the experiment with HS 578T breast it was 85.5%; in the experiment with NCI/ADR-RES ovarian, 62.9%.

As for `COc1ccc(-c2cnc(-c3ccc(F)cc3)[nH]2)cc1`, the growth was 113% with SK-MEL-2 melanoma; 90.7% with EKVX NSCLC; 99% in the experiment on SN12C renal; 230% in the experiment on TK-10 renal; 105% in the experiment on ACHN renal; 97.1% in the experiment on A498 renal. For the same compound, the growth with CCRF-CEM leukemia was -48.2% (active); in the experiment on MOLT-4 leukemia, 54.7%; with SR leukemia, -29.7% (active); in the experiment on RPMI-8226 leukemia, 44.5%; with OVCAR-8 ovarian it was 103%; with OVCAR-5 ovarian, 116%. Besides, the growth in the experiment on OVCAR-4 ovarian was 98.3%; in the experiment with SK-OV-3 ovarian, 121%; in the experiment on IGROV1 ovarian it was 95.3%; with OVCAR-3 ovarian, 91.3%; in the experiment on HS 578T breast, 99.2%; in the experiment with NCI/ADR-RES ovarian it was 115%.

As for `CS(=O)(=O)OCC(COS(C)(=O)=O)C(c1ccccc1)c1ccccc1`, the growth in the experiment with SK-MEL-2 melanoma is 123%; with EKVX NSCLC it was 99.1%; in the experiment on SN12C renal, 89.2%; with ACHN renal, 107%; in the experiment on A498 renal, 93.3%; with CCRF-CEM leukemia, 99.6%. Moreover, the growth with MOLT-4 leukemia was 75.7%; in the experiment on SR leukemia, 74.7%; with OVCAR-8 ovarian it was 118%; in the experiment on OVCAR-5 ovarian it was 110%; in the experiment on OVCAR-4 ovarian, 106%; in the experiment with SK-OV-3 ovarian it was 101%. For the same compound, the growth with IGROV1 ovarian was 102%; with OVCAR-3 ovarian, 127%; in the experiment with HS 578T breast it was 104%; with NCI/ADR-RES ovarian it was 99%.

Consider `COC(=O)c1oc2c(C(C)=O)c(OCCN3CCCCC3)ccc2c1C`, for which the growth was 88.7% in the experiment on SK-MEL-2 melanoma; 113% in the experiment with EKVX NSCLC; 119% with SN12C renal; 92.1% in the experiment on TK-10 renal; 108% in the experiment on ACHN renal; 131% in the experiment on A498 renal. For the same compound, the growth with CCRF-CEM leukemia is 50.5%; in the experiment on MOLT-4 leukemia it was 108%; in the experiment on RPMI-8226 leukemia it was 97.6%; in the experiment with OVCAR-8 ovarian it was 107%; in the experiment on OVCAR-5 ovarian it was 107%; in the experiment with OVCAR-4 ovarian it was 161%. Moreover, the growth is 107% in the experiment with SK-OV-3 ovarian, -8.51% (active) with IGROV1 ovarian, 107% with HS 578T breast and 95.5% in the experiment with NCI/ADR-RES ovarian.
